# Experimental data published in PubChem BioAssay (NCATS).
# Inconclusive results are not listed. Entries that show only a call come without a potency. Activity calls are given as the source filed them. Unless noted, the call rests on the fitted dose curve; in most records, active means well fitted curve in the direction sought with a large enough effect; inconclusive means small, poorly fitted or top-dose-only effect, or another doubt; inactive means no such curve, though single readings can be large; an effect the other way counts as inactive or inconclusive.
# Legend:
# [1] = target: Voltage-gated inwardly rectifying potassium channel KCNH2 (Homo sapiens) (UniProt Q12809); experiment: qHTS Assay for Small Molecule Inhibitors of the Human hERG Channel Activity (AID 588834);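 further: lower thallium flux fluorescence means stronger hERG block; nearly all actives have a fitted effect of over 50% in size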; further: potency means the concentration at half of the fitted maximal effect
# In short: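 hERG-BacMam U2OS, 2000 cells/well; 0.7X FluxOR loading 1 hr RT dark; cpd ~10 min 37 °C; stim buffer; FDSS fluorescence 2 min @ 1 s; AC50 Hill fit.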
# [2] = S16 Schwann cell viability assay (CellTiter-Glo assay) (AID 624031);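 further: native untransfected S16 rat Schwann cells; cellular ATP luminescence as a viability measure; series mostly up to about 58 µM; nearly all actives have a fitted effect of over 70% in size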
# In short: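 Following overnight culture in 10% FBS DMEM, parental S16 rat Schwann cells are dosed for 24 h at 37 °C. Viability is read as CellTiter-Glo luminescence and expressed as % activity relative to DMSO (0%) and no-cell wells.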
# [3] = S16 Schwann cell PMP22 intronic element beta-lactamase assay (AID 624044; calls by dose curve; further: nearly all actives have a fitted effect of over 15% in size; further: potency means the concentration at half of the fitted maximal effect)
# In short: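 Rat S16 Schwann cells with beta-Lac driven by a PMP22 intronic element, compound-treated 24 h at 37 °C. LiveBLAzer FRET B/G read: 460 nm normalized to potassium clavulanate vs DMSO; 535 nm FRET as viability; concentration-effect curves classified.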
# [4] = target: Glutaminase kidney isoform, mitochondrial (Homo sapiens) (UniProt O94925); experiment: qHTS for Inhibitors of Glutaminase (GLS): LOPAC Validation (AID 624146);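 further: glutamate product detected by oxidase and peroxidase coupled Amplex red fluorescence gain; series mostly up to about 46 µM; nearly all actives have a fitted effect of over 60% in size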
# In short: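 Enzyme dispensed in phosphate buffer (45 mM, pH 8.2, 0.02% Tween-20), compounds pinned in, then 1 mM L-glutamine solution and the glutamate oxidase–HRP–Amplex Red mix added; fluorescence read immediately and again after 30 min at room temperature.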
# [5] = qHTS of Trypanosoma Brucei Inhibitors: LOPAC Validation (AID 624147)
# In short: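 Glycolytic pyruvate kinase of T. brucei was incubated with substrate, test compound and 130 uM ADP for 45 minutes at room temperature. Luminescent Kinase-Glo Plus signal was measured after 10 minutes.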
# [6] = target: Glucagon-like peptide 1 receptor (Homo sapiens) (UniProt P43220); experiment: qHTS of GLP-1 Receptor Agonists: LOPAC Validation (AID 624148);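 further: higher luminescence signal means agonism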
# In short: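 HEK293 cells stably co-expressing a cAMP-responsive luciferase reporter and a hypersensitive GLP-1R were plated 12 h at 37 °C and exposed to compounds for 4-6 hr at 37 °C, 5% CO2. Luminescence was read 12 min after adding detection reagent.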
# [7] = qHTS of Nrf2 Activators: LOPAC Validation (AID 624149)
# In short: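 ARE reporter activation measured in AREc32 firefly luciferase cells after 24 hr compound exposure; Steady-Glo luminescence.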
# [8] = HTS Assay for Allosteric Antagonists of the Human D2 Dopamine Receptor: Hit Validation in HTRF (AID 624455);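 further: stable D1 dopamine receptor cell line scored for blocking the D1 response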
# In short: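 Signal from an HTRF read-out in D1-expressing stable cells gave hit activity as inhibition of the D1 response.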
# [9] = Cytotoxicity counterscreen for NFkB agonists and antagonists (AID 624476);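 further: cells exposed to compound for 48 hours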; further: potency means the concentration at half of the fitted maximal effect
# [10] = qHTS Assay for Identification of Small Molecule Agonists for NFkB Signaling Pathway. (AID 624478);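 further: compounds tested together with TNF alpha at its EC50 of 10 pM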
# In short: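 Cells carrying an NFkB response element-driven beta-lactamase gene are co-treated with compound and 10 pM TNF alpha for 5 h, and reporter activity is then read as 460 and 530 nm fluorescence.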
# [11] = S16 Schwann cell PMP22 intronic element firefly luciferase assay (AID 624032); further: nearly all actives have a fitted effect of over 30% in size; further: potency means the concentration at half of the fitted maximal effect
# In short: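 Rat S16 Schwann cells stably carrying a PMP22 intronic element-driven Fluc reporter were seeded overnight, then exposed to compounds for 24 h at 37 °C. Luminescence was normalized to PTC124 (positive control) and DMSO (0% activity).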
# [12] = qHTS Assay for Identification of Small Molecule Antagonists for NFkB Signaling Pathway. (AID 624479; calls by dose curve;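 further: pathway stimulated with TNF alpha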; further: potency means the concentration at half of the fitted maximal effect)
# Sequence of Voltage-gated inwardly rectifying potassium channel KCNH2 (Homo sapiens) (Q12809 whole entry, looked up): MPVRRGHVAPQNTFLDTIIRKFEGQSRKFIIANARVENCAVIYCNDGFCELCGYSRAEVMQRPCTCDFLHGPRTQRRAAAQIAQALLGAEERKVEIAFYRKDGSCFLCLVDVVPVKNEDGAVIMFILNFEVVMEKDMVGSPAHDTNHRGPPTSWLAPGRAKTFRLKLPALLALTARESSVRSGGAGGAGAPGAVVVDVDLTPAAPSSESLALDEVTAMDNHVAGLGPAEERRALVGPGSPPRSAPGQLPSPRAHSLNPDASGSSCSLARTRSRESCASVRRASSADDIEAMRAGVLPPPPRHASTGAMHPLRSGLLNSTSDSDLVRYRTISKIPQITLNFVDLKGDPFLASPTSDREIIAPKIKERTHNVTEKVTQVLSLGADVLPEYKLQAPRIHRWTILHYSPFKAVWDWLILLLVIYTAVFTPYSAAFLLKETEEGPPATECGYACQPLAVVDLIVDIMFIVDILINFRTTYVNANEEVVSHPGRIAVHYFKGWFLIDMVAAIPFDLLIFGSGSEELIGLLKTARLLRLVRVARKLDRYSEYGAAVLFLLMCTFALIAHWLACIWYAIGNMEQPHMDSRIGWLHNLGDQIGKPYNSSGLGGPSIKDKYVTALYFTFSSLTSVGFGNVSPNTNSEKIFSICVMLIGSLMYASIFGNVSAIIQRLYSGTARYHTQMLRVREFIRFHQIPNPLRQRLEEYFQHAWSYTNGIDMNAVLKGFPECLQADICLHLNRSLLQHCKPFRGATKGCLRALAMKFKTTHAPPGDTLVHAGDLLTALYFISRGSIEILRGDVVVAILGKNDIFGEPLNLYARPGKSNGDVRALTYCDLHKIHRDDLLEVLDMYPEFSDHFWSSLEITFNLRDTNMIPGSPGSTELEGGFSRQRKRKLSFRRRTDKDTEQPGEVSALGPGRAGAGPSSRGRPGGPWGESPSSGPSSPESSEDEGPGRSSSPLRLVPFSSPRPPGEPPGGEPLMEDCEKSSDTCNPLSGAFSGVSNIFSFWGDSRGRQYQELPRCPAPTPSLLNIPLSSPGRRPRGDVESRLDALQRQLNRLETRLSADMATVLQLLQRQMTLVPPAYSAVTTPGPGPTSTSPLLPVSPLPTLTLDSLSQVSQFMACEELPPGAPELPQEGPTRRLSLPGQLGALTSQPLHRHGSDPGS
# Sequence of Glutaminase kidney isoform, mitochondrial (Homo sapiens) (O94925 whole entry, looked up, canonical isoform): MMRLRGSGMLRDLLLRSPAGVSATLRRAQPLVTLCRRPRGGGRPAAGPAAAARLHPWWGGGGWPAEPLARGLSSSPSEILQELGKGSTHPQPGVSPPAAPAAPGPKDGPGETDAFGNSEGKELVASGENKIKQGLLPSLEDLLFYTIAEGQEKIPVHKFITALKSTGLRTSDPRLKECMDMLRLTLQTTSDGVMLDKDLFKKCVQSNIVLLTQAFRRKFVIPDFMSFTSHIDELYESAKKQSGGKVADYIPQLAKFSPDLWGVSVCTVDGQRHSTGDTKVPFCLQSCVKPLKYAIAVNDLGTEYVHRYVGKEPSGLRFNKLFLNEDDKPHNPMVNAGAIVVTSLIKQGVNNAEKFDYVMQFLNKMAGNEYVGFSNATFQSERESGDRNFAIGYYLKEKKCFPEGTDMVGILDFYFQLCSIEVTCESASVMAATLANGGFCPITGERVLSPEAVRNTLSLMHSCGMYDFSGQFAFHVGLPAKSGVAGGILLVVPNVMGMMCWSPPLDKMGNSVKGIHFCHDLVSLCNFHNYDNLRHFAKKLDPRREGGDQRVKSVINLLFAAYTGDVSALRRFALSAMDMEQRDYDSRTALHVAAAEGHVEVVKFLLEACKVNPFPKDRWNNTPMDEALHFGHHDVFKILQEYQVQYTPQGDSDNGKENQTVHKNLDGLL
# Sequence of Glucagon-like peptide 1 receptor (Homo sapiens) (P43220 whole entry, looked up): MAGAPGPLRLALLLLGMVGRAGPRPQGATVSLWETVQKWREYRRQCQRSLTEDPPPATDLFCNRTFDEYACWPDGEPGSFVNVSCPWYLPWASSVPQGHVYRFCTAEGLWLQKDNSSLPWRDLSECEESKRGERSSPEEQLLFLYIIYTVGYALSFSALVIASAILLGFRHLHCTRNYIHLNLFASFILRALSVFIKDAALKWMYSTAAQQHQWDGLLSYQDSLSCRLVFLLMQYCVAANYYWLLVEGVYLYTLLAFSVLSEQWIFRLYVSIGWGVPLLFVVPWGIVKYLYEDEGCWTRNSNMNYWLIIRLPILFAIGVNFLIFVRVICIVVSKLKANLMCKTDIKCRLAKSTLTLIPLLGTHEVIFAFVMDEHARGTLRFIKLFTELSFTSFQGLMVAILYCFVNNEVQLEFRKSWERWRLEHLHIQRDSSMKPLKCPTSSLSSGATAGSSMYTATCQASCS
smiles,measurement,setting,value
CN1CC(=O)N2C(Cc3c([nH]c4ccccc34)[C@H]2c2ccc3c(c2)OCO3)C1=O (stereo partly specified),Potency,[1],inactive
same,outcome,[2],inactive
same,Potency,[3],inactive
C[C@H]1O[C@@H](n2cc(F)c(=O)[nH]c2=O)[C@H](O)[C@H]1O,outcome,[4],inactive
same,outcome,[5],inactive
same,outcome,[6],inactive
same,outcome,[7],inactive
same,outcome,[8],inactive
Cc1ccc(C(=O)N(CCCN)[C@@H](c2nc3cc(Cl)ccc3c(=O)n2Cc2ccccc2)C(C)C)cc1,Potency,[9],23.5 µM (active)
same,outcome,[10],inactive
C=CCc1cccc(C=NNC(=O)CN2CCN(Cc3ccccc3)CC2)c1O,outcome,[4],inactive
same,outcome,[5],inactive
same,outcome,[6],inactive
same,outcome,[7],inactive
same,outcome,[8],inactive
N#CC(c1ccc(Cl)cc1)c1c(Cl)cc(-n2ncc(=O)[nH]c2=O)cc1Cl (stereo unspecified),Potency,[1],inactive
same,outcome,[2],inactive
same,Potency,[11],inactive
same,Potency,[3],inactive
CCCCn1c(=O)n(Cc2ccccc2F)c(=O)c2[nH]c(Cc3ccc(NC(C)=O)cc3)nc21,Potency,[9],inactive
same,outcome,[10],inactive
same,Potency,[12],6.68 µM (active)
COc1c(C)c2c(c(O)c1CC=C(C)CCC(=O)OCCN1CCOCC1)C(=O)OC2,Potency,[1],inactive
same,Potency,[11],5.1 µM (active)
same,Potency,[3],2.82 µM (active)
COc1c(C)cnc(Cn2cnc3c(Cl)nc(N)nc32)c1C,Potency,[9],inactive
same,outcome,[10],inactive
same,Potency,[12],0.0211 µM (active)
O=C(Nc1ccc(OC(F)(F)F)cc1)c1sccc1NCc1ccnc2ccccc12,Potency,[9],33.2 µM (active)
same,outcome,[10],inactive
C=C1c2cccc(O)c2C(O)=C2C(=O)[C@@]3(O)C(O)=C(C(N)=O)C(=O)[C@@H](N(C)C)[C@@H]3[C@@H](O)[C@H]12,Potency,[11],inactive
same,Potency,[3],inactive
CCC=CC[C@H]1C(=O)CC[C@@H]1CC(=O)OC,Potency,[9],inactive
same,outcome,[10],inactive
same,Potency,[12],inactive
O=C(O)Cc1cccc(OCCCN(Cc2cccc(C(F)(F)F)c2Cl)CC(c2ccccc2)c2ccccc2)c1,Potency,[9],26.4 µM (active)
CN1CCN2c3ncccc3Cc3ccccc3C2C1 (stereo unspecified),Potency,[1],inactive
same,outcome,[2],inactive
same,Potency,[11],inactive
same,Potency,[3],inactive
CS(=O)(=O)c1ccc(C2=C(c3ccccc3)C(=O)OC2)cc1,Potency,[1],inactive
same,outcome,[2],inactive
same,Potency,[11],inactive
same,Potency,[3],inactive
CC(C)C[C@H](NC(=O)c1cc2ccccc2s1)C(=O)N1CCN(C(=O)[C@H](CO)NS(=O)(=O)c2ccc(Cl)cc2Cl)CC1,Potency,[9],inactive
same,outcome,[10],inactive
Clc1ccc(COC(Cn2ccnc2)c2ccc(Cl)cc2Cl)c(Cl)c1 (stereo unspecified),Potency,[1],4.47 µM (active)
same,outcome,[2],inactive
same,Potency,[11],8.7 µM (active)
same,Potency,[3],inactive
Fc1ccc(C(c2ccc(F)cc2)N2CCN(CC=Cc3ccccc3)CC2)cc1,Potency,[3],inactive
CCOC(=O)[C@@H](N)CCC(=O)N[C@@H](CSCc1ccccc1)C(=O)N[C@@H](C(=O)OCC)c1ccccc1,Potency,[9],inactive
COc1ccc(-c2nc3ccc(C4=NNC(=O)CC4C)cc3[nH]2)cc1 (stereo unspecified),Potency,[1],inactive
O=C(O)c1nc(=O)[nH]c(=O)[nH]1,Potency,[1],inactive
same,outcome,[2],inactive
same,Potency,[11],16.1 µM (active)
same,Potency,[3],inactive
N#Cc1c(N(CC(=O)O)CC(=O)O)sc(C(=O)O)c1CC(=O)O,Potency,[1],inactive
same,outcome,[2],inactive
same,Potency,[11],inactive
same,Potency,[3],inactive
Cc1cccc(Nc2nc(N[C@@H]3CCCC[C@H]3N)ncc2C(N)=O)c1,Potency,[9],inactive
same,outcome,[10],inactive
CCNC(=O)[C@H]1O[C@@H](n2cnc3c(N)nc(NCCc4ccc(CCC(=O)O)cc4)nc32)[C@H](O)[C@H]1O,Potency,[1],inactive
Cc1cc2nc3c(=O)[nH]c(=O)nc-3n(CC(O)C(O)C(O)CO)c2cc1C (stereo unspecified),outcome,[2],inactive
same,Potency,[3],inactive
NCC1CCC(C(=O)O)CC1 (stereo unspecified),Potency,[1],inactive
same,outcome,[2],inactive
same,Potency,[11],inactive
same,Potency,[3],inactive
CC[C@H](C)C(=O)O[C@H]1C[C@H](O)C=C2C=C[C@H](C)[C@H](CC[C@@H](O)C[C@@H](O)CC(=O)O)[C@H]21,Potency,[1],inactive
CC(C)CN(C[C@@H](O)[C@H](Cc1ccccc1)NC(=O)O[C@H]1CO[C@H]2OCC[C@H]21)S(=O)(=O)c1ccc(N)cc1,outcome,[2],inactive
same,Potency,[11],inactive
NS(=O)(=O)c1cc(Cl)c(Cl)c(S(N)(=O)=O)c1,Potency,[1],inactive
same,outcome,[2],inactive
Cc1csc(-c2nnc(Nc3ccc(Oc4ncccc4-c4ccnc(N)n4)cc3)c3ccccc23)c1,Potency,[9],inactive
same,outcome,[10],inactive
same,Potency,[12],1.06 µM (active)
CC(C)n1c(C=C[C@H](O)C[C@H](O)CC(=O)O)c(-c2ccc(F)cc2)c2ccccc21,Potency,[9],inactive
same,outcome,[10],inactive
same,Potency,[12],inactive
O=C1C(CCC(O)c2ccc(F)cc2)C(c2ccc(O)cc2)N1c1ccc(F)cc1 (stereo unspecified),outcome,[2],inactive
same,Potency,[3],inactive
same,Potency,[9],inactive
same,outcome,[10],inactive
same,Potency,[12],inactive
